# This is a sample that favours compounds with a hit; in the whole collection about 2.9% have one here.
# PfG6PD inh = PfG6PD (Plasmodium falciparum) enzyme inhibition. inhibition, % at 20 µM. actives 0.78% (n = 350,000). AID 504690. PfGluPho enzyme, NADPH resazurin-diaphorase fluorescence;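 active = inhibition reaching at least a set limit at 20 µM in the primary screen, cut at about 59% in these data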;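 note: 0% = DMSO wells with substrate and 100% = DMSO wells lacking glucose-6-phosphate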
# A3A deaminase = inhibitors of human APOBEC3A DNA deaminase. actives 0.41% (n = 330,000). recombinant A3A, FAM/TAMRA ssDNA deamination fluorescence. inhibition, % at 20 µM. AID 493011;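 active = at least 40% inhibition at 20 µM here, with at most 30% in a related deaminase screen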;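 note: plate controls were A3A with DMSO for no effect and wells lacking A3A enzyme for full effect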
# Target sequence (P31941 whole entry, looked up): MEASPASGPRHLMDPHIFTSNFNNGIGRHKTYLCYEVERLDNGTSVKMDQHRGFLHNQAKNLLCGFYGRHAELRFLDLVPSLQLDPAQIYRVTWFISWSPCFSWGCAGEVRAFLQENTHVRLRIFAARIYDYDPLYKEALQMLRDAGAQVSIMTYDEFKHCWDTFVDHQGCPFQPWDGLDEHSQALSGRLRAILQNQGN
# Cardio protect = modulators protecting cardiomyocytes from myocardial damage. H9c2 cardiomyocytes, H2O2 injury protection, ATPLite, 2 h. protection from H2O2 cell death, % at 20 µM. actives 0.63% (n = 360,000). AID 588492;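 active = compounds giving at least 50% protection of heart cells from peroxide-induced death in the single-dose screen, raw or plate-pattern-corrected value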;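 note: 0% = DMSO wells with peroxide and 100% = DMSO wells without peroxide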
# A3G deaminase = APOBEC3G (human) deaminase inhibition; Q9HC16; recombinant A3G, ssDNA deamination FAM/TAMRA fluorescence; inhibition, % at 20 µM; actives 0.28% (n = 330,000); AID 493012;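 active = inhibition of at least 40% at 20 µM, with no more than 30% in the related APOBEC3A deaminase screen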;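 note: plate controls were DMSO wells with A3G for no effect and wells lacking A3G enzyme for full effect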
# Target sequence (Q9HC16 whole entry, looked up): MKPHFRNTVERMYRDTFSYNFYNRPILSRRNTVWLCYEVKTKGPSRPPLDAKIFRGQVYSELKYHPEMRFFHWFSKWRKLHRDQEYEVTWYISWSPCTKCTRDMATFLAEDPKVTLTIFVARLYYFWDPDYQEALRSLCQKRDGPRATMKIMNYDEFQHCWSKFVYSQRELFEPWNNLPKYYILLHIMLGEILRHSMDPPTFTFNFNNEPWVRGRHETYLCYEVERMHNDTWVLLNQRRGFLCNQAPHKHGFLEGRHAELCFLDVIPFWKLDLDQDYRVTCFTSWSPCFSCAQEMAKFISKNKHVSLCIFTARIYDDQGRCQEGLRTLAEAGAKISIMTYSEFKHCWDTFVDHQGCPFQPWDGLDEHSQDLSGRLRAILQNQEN
# NadD inh = inhibitors of Staphylococcus aureus NadD; inhibition, % at 20 µM; purified NadD enzyme, colorimetric absorbance read-out; AID 602399; actives 0.78% (n = 360,000); in the data active = inhibition above about 26%
# H9c2 TAG inh = inhibitors of triacylglycerol accumulation; H9c2 cells, Nile Red lipid (TAG) fluorescence; cells loaded with 200 µM oleic acid; inhibition, % at 12.5 µM; actives 0.66% (n = 230,000); AID 651582;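 active = pattern-corrected inhibition of lipid staining of at least 50% with the nuclear-stain viability signal not falling by more than 50%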;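 note: 0% = DMSO wells and 100% = triacsin C control wells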
# An asterisk follows results filed as active; nt = not tested or not shown.
SMILES,PfG6PD inh,A3A deaminase,Cardio protect,A3G deaminase,NadD inh,H9c2 TAG inh
Cc1ccc(C(=O)Nc2ccc(Cl)cc2C(=O)c2ccccc2)cc1,5,1,-12,0,-4,nt
COc1ccccc1OP(=O)(Nc1cccnc1)Oc1ccccc1OC,4,-1,60*,-6,2,9
ClCCN(CCCl)c1ccc(C=Cc2ccncn2)cc1,23,nt,0,nt,9,-4
O=C1CC2OCC=C3CN4CCC56c7ccccc7N1C5C2C3CC46O (centres undefined),nt,nt,3,nt,-2,nt
O=c1c2ccccc2nc(/C=C/c2ccc(O)cc2)n1-c1ccc(O)cc1,-4,-9,55*,-15,7,nt
Cc1ccc(N2C(=O)NC(=O)/C(=C\c3cc(C)n(-c4sc5c(c4C#N)CCCC5)c3C)C2=O)cc1,22,2,-9,4,34*,-2
CCn1nc(-c2cccs2)nc2c(=O)n(C)c(=O)nc1-2,107*,nt,-23,nt,2,10
CCOC(=O)c1c(-n2c(C)cc(C=C3C(=O)NC(=S)NC3=O)c2C)sc2c1CCCC2,-39,35,-12,49,46*,nt
O=C1NC(=O)[C@]2(Cc3ccccc3N3CCN(c4ccccc4)CC32)C(=O)N1Cc1ccccc1 (some centres undefined),33,-5,0,13,48*,-14
COc1ccc(-n2c(/C=C/c3ccc4c(c3)OCO4)nc3ccccc3c2=O)cc1,10,11,2,2,1,nt
C[C@@H]1C[C@H]2OC(=O)C3(CO3)[C@H]2[C@H](O)[C@]2(C)C(=O)C3OC3[C@@H]12 (some centres undefined),nt,-1,nt,-7,nt,nt
O=C(O)C(O)(c1ccc(Cl)cc1)C1(O)CCCC1 (centres undefined),-8,nt,17,nt,-2,-6
Cc1ccc(/C=C2\C(=O)NC(=S)N(c3ccc(F)cc3)C2=O)s1,33,6,-17,12,32*,19
NC(Cc1cc(O)c(O)cc1O)C(=O)O (centres undefined),nt,101,nt,84,nt,nt
CC(=O)OC1C(=O)OCC23CCC4(C)OC4C2OC2CC(OC(=O)C=CC=CC(=O)OCCC1C)C3(C)C21CO1 (centres undefined),25,nt,56*,nt,3,131
CC1=CC2OC3CC4OC(=O)C=CC=CC(=O)OCCC(C)C(O)C(=O)OCC2(CC1O)C4(C)C31CO1 (centres undefined),41,nt,54*,nt,1,118
COC(COC(N)=O)C1=C(N2CC2)C(=O)C(C)=C(N2CC2)C1=O (centres undefined),49,nt,-8,nt,4,60*
COc1ccc(CN2C(=O)NC(=O)/C(=C\c3cc(OC)c(OC)c(OC)c3)C2=O)cc1,-2,0,-6,-4,1,-3
CCC(c1nnnn1Cc1ccccc1)N1CCC(n2c(=O)[nH]c3ccccc32)CC1 (centres undefined),nt,nt,51*,nt,-7,nt
c1ccc2c(c1)[IH]c1ccccc1-2,-18,nt,-39,nt,-4,-12
CN1C(=O)/C(=C/c2cccn2-c2ccc3ccccc3c2)C(=O)NC1=S,0,14,-24,16,44*,-5
Cc1cccc(-n2c(C)nc3ccc(Cl)cc3c2=O)c1,-14,-7,0,-5,-5,-10
O=c1[nH]c2ccccc2n1C1CCN(Cc2ccc(-c3nc4ccccc4nc3-c3ccccc3)cc2)CC1,nt,nt,nt,nt,19,nt
NC(N)=N/N=C/c1cn(-c2ccccc2)nc1-c1cccs1,4,-1,-31,-10,-2,124*
COc1ccc(-n2c(/C=C/c3ccc(O)c(OC)c3)nc3ccccc3c2=O)cc1,20,-28,88*,-63,4,16
SMILES,PfG6PD inh,A3A deaminase,Cardio protect,A3G deaminase,NadD inh,H9c2 TAG inh
CS(=O)(=O)c1ccc(C2=C(CNC(=O)c3nccs3)[C@H]3CC[C@@H](C2)N3CCOc2ccccc2)cc1,0,nt,7,nt,-3,13
CC[C@@H](O)C[C@H]1CCC[C@@]2(C[C@@H]3OC(=O)/C=C/[C@@](C)(O)[C@@H](O)[C@H](C)[C@@H](O)[C@H](OC4CCC(N(C)C)C(C)O4)[C@@H](O)[C@](C)(O)CCCCC/C=C/[C@@H]4CC(C)(C)O[C@@]4(O)C[C@H](O2)[C@H]3C)O1 (some centres undefined),23,nt,-16,nt,-7,58*
O=c1c2ccccc2nc(-c2cccs2)n1-c1ccccc1,-18,-10,4,0,-5,3
O=c1c2ccccc2nc(CSc2ncnc3nc[nH]c23)n1-c1ccc(Cl)c(Cl)c1,6,-3,68*,-7,5,5
Nc1c(Br)cc2c3c(cccc13)-c1ccccc1-2,125*,nt,nt,nt,nt,nt
O=[N+]([O-])/C=C/c1c(Cl)cccc1Cl,101*,nt,-21,nt,9,107
COc1ccc(OC(=O)N(C)C[C@@H]2OCc3cnnn3CCCC(=O)N([C@H](C)CO)C[C@H]2C)cc1,-1,nt,-3,nt,-2,-6
CCC(C)N1C(=O)NC(=O)C2(Cc3c(ccc4ccccc34)N(C)C2)C1=O (centres undefined),44,-1,69*,12,5,-14
O=C1NC(=S)NC(=O)C1=Cc1ccc2c(c1)CCN2CCCCl,13,98,8,93,53*,1
O=C(Cc1ccccc1)OCC(=O)c1ccccc1,0,-1,4,1,-5,-16
CCOC(=O)c1c(-n2c(C)cc(/C=C3/C(=O)NC(=O)N(CC)C3=O)c2C)sc2c1CCCC2,7,3,0,3,25,-20
CSc1ncc(Br)c(N2CC2)n1,3,nt,1,nt,3,0
CCOP(=S)(OCC)Oc1ccc2c(C)c(Cl)c(=O)oc2c1,15,nt,-10,nt,0,-6
COc1ccc(CCNC(=O)c2c(N)n(CCN3CCOCC3)c3nc4ccccc4nc23)cc1OC,18,3,57*,-3,-10,nt
C[C@]12C[C@H](O)[C@@H](O)C[C@@H]1CC[C@@H]1[C@@H]2CC[C@]2(C)C(=O)CC[C@@H]12,nt,nt,17,nt,7,nt
COc1ccc(-n2c(/C=C/c3ccc(O)cc3)nc3ccccc3c2=O)cc1,20,-10,53*,-15,8,nt
CN1C(=O)NC(=O)C(N=Nc2ccc(Cl)cc2)C1=O (centres undefined),9,nt,-11,nt,0,-13
COc1cc2c(cc1OC)C13CCN4CC5=CCOC(CC(=O)O)C(C5CC41)C3N2 (centres undefined),46,nt,-2,nt,1,-10
CCOC(=O)[C@]12Cc3cc(C)ccc3[C@H]1N(Cc1ccccc1)C(=O)c1cc(F)c(F)cc12,nt,nt,nt,nt,-3,nt
C=C1C(=O)O[C@@H]2C[C@@H](C)[C@@H]3C=CC(=O)[C@@]3(C)[C@@H](O)[C@H]12,23,-1,-37,-3,-4,72*
CSc1nc(Cl)c(Br)c(N2CC2)n1,-1,nt,51*,nt,1,19

# From PubChem BioAssay
